# From PubChem BioAssay (NCI)
# Compounds without any hit were thinned out: in the full panel of roughly 83,000, 20% have a hit.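 Each cell line was grown in a 96-well plate and treated with one concentration of compound for 48 hours. Values below 10 were considered active.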 The source made the active and inactive calls.
# System: SF-539 CNS
# Test: NCI-60 one-dose screen, 48 h (100 = growth as untreated, 0 = no growth, -100 = all killed)
# Conditions: 10 µM unless noted
row,SMILES,growth
1,Cc1ccc(Nc2ccc(O)c3c2C(=O)c2c(O)ccc(Nc4ccc(C)cc4)c2C3=O)cc1,96.3% (inactive)
2,CCOc1ccc2c(c1)/C(=C\C=C\C1CC(C)C3CC(OCC)CCC3N1CC)CC(C)N2CC (stereo not drawn),19.5% (inactive)
3,COc1ccc(C(Cn2ccnc2)Sc2ccc(Cl)c(Cl)c2)cc1 (stereo not drawn),95.6% (inactive)
4,Oc1ccc(Cl)cc1C(c1cc(Cl)ccc1O)C(Cl)(Cl)Cl,31.4% (inactive)
5,CCc1cccc(CC)c1N1C(=O)C=CC1=O,107% (inactive)
6,CCCC[n+]1c(/C=C\c2c(OC)cc(OC)cc2OC)ccc2ccccc21,10.3% (inactive)
7,Cc1nn(CCO)c(C)c1N=[N+]([O-])c1c(C)nn(CCO)c1C,89.1% (inactive)
8,O=C1C(=O)c2cccnc2-c2ncccc21,-97% (active)
9,COC(=O)c1ccc(=O)c2nc3/c(=C/O)c(O)cc(=O)c3[nH]c12,12.6% (inactive)
10,COc1cc(OC)c(/C=C/c2c3ccccc3cc[n+]2C)c(OC)c1,31.9% (inactive)
11,CC(C)(C)CC(C)(C)c1ccc(OCCOCCSC(=N)N)cc1,64.3% (inactive)
12,CC(=O)C1Cc2ccccc2C1=O (stereo not drawn),99.6% (inactive)
13,O=C1C=C(Cl)C(=O)c2ccccc21,109% (inactive)
14,CCCOC(=O)c1nc(N(CC2CCCCC2)C(=O)NC)sc1/N=C/c1ccccc1,-27.9% (active)
15,Cc1nc([N+](=O)[O-])c(Sc2nncc(-c3ccccc3)n2)n1C,106% (inactive)
16,Cc1nnc(N/N=C/c2ccc([N+](=O)[O-])o2)[nH]c1=O,-8.83% (active)
17,CC12CCC(O)CC1=CCC1C2CCC2(C)C3=NN=CC3CC12 (stereo not drawn),106% (inactive)
18,Nc1ccc(-c2ccc(N)c(S(=O)(=O)O)c2)cc1S(=O)(=O)O,106% (inactive)
19,COC(=O)c1cc([N+](=O)[O-])cc([N+](=O)[O-])c1Cl,102% (inactive)

row,SMILES,growth
1,CCCCCCCCCCCCN1C(C)=CS/C1=C\C=C\c1scc(C)[n+]1CCCCCCCCCCCC,44.4% (inactive)
2,O=C1CSC(=S)N1Cc1cccnc1,93.6% (inactive)
3,CCC[CH2][Sn]1([CH2]CCC)[O]C2C(CO)OC(n3ccc(N)nc3=O)C2[O]1 (stereo not drawn),-64.2% (active)
4,CCCCCCCCCCCC[N+]1(CCCCCCCCCCCC)CCCC(C)C1 (stereo not drawn),-99.6% (active)
5,CN(C)c1ccc(/C=C/c2ccnc3ccccc23)cc1,47.2% (inactive)
6,CCCCCCCCCCCCNCCCc1ccccc1,69.6% (inactive)
7,CC(=O)Nc1ccc(C(=O)CCl)cc1,56.1% (inactive)
8,O=C1C=CC(O)=CC1=P(c1ccccc1)(c1ccccc1)c1ccccc1,86.9% (inactive)
9,Oc1ccccc1N=Cc1ccccc1,108% (inactive)
10,CCCCOS(=O)(=O)c1ccccc1,102% (inactive)
11,O=[N+]([O-])c1cc(-c2ccccc2)c(O)c([N+](=O)[O-])c1,84.7% (inactive)
12,CCCCCCC1N=C(N)N=C(N)N1c1cccc(Cl)c1 (stereo not drawn),5.72% (active)
13,O=[n+]1c2ccccc2n([O-])c2cc(Cl)ccc21,53.1% (inactive)
14,N#CC1c2ccccc2C=CN1C(=O)CCCl (stereo not drawn),104% (inactive)
15,CN(Cc1ccccc1)c1ccc(SC#N)cc1,87.7% (inactive)
16,O=[N+]([O-])C=C(c1ccccc1)c1ccccc1,88.2% (inactive)
17,CC1CC(C)(C)OB(OC(C)CC(C)(C)OB2OC(C)CC(C)(C)O2)O1 (stereo not drawn),104% (inactive)
18,CCCCCCCCCCCC[n+]1ccccc1 (tested in a mixture with another compound),-10.5% (active)

# System: UACC-257 melanoma
# Test: as above
# Conditions: 10 µM unless noted
row,SMILES,growth
1,Cc1ccc(Nc2ccc(O)c3c2C(=O)c2c(O)ccc(Nc4ccc(C)cc4)c2C3=O)cc1,95% (inactive)
2,CCOc1ccc2c(c1)/C(=C\C=C\C1CC(C)C3CC(OCC)CCC3N1CC)CC(C)N2CC (stereo not drawn),-25.2% (active)
3,COc1ccc(C(Cn2ccnc2)Sc2ccc(Cl)c(Cl)c2)cc1 (stereo not drawn),92.1% (inactive)
4,Oc1ccc(Cl)cc1C(c1cc(Cl)ccc1O)C(Cl)(Cl)Cl,72.1% (inactive)
5,CCc1cccc(CC)c1N1C(=O)C=CC1=O,81.6% (inactive)
6,CCCC[n+]1c(/C=C\c2c(OC)cc(OC)cc2OC)ccc2ccccc21,-41.5% (active)
7,Cc1nn(CCO)c(C)c1N=[N+]([O-])c1c(C)nn(CCO)c1C,-56.2% (active)
8,O=C1C(=O)c2cccnc2-c2ncccc21,0.671% (active)
9,COC(=O)c1ccc(=O)c2nc3/c(=C/O)c(O)cc(=O)c3[nH]c12,5.98% (active)
10,COc1cc(OC)c(/C=C/c2c3ccccc3cc[n+]2C)c(OC)c1,-16.7% (active)
11,CC(C)(C)CC(C)(C)c1ccc(OCCOCCSC(=N)N)cc1,73% (inactive)
12,CC(=O)C1Cc2ccccc2C1=O (stereo not drawn),89.8% (inactive)
13,O=C1C=C(Cl)C(=O)c2ccccc21,96.2% (inactive)
14,CCCOC(=O)c1nc(N(CC2CCCCC2)C(=O)NC)sc1/N=C/c1ccccc1,37.5% (inactive)
15,Cc1nc([N+](=O)[O-])c(Sc2nncc(-c3ccccc3)n2)n1C,29.8% (inactive)
16,Cc1nnc(N/N=C/c2ccc([N+](=O)[O-])o2)[nH]c1=O,33.5% (inactive)
17,CC12CCC(O)CC1=CCC1C2CCC2(C)C3=NN=CC3CC12 (stereo not drawn),103% (inactive)
18,Nc1ccc(-c2ccc(N)c(S(=O)(=O)O)c2)cc1S(=O)(=O)O,134% (inactive)

row,SMILES,growth
1,COC(=O)c1cc([N+](=O)[O-])cc([N+](=O)[O-])c1Cl,70.4% (inactive)
2,CCCCCCCCCCCCN1C(C)=CS/C1=C\C=C\c1scc(C)[n+]1CCCCCCCCCCCC,-14.2% (active)
3,O=C1CSC(=S)N1Cc1cccnc1,59.5% (inactive)
4,CCC[CH2][Sn]1([CH2]CCC)[O]C2C(CO)OC(n3ccc(N)nc3=O)C2[O]1 (stereo not drawn),-87.3% (active)
5,CCCCCCCCCCCC[N+]1(CCCCCCCCCCCC)CCCC(C)C1 (stereo not drawn),-96.2% (active)
6,CN(C)c1ccc(/C=C/c2ccnc3ccccc23)cc1,41.9% (inactive)
7,CCCCCCCCCCCCNCCCc1ccccc1,82% (inactive)
8,CC(=O)Nc1ccc(C(=O)CCl)cc1,86% (inactive)
9,Oc1ccccc1N=Cc1ccccc1,94.3% (inactive)
10,CCCCOS(=O)(=O)c1ccccc1,106% (inactive)
11,O=[N+]([O-])c1cc(-c2ccccc2)c(O)c([N+](=O)[O-])c1,94.9% (inactive)
12,CCCCCCC1N=C(N)N=C(N)N1c1cccc(Cl)c1 (stereo not drawn),63.9% (inactive)
13,O=[n+]1c2ccccc2n([O-])c2cc(Cl)ccc21,80.7% (inactive)
14,N#CC1c2ccccc2C=CN1C(=O)CCCl (stereo not drawn),79.9% (inactive)
15,CN(Cc1ccccc1)c1ccc(SC#N)cc1,102% (inactive)
16,O=[N+]([O-])C=C(c1ccccc1)c1ccccc1,84% (inactive)
17,CC1CC(C)(C)OB(OC(C)CC(C)(C)OB2OC(C)CC(C)(C)O2)O1 (stereo not drawn),94.8% (inactive)
18,CCCCCCCCCCCC[n+]1ccccc1 (tested in a mixture with another compound),-52.3% (active)
